FMDV antiviral – foot and mouth disease virus antiviral activity | Potency, µM (doses to about 57.9 µM), usual class: inhibitors | AID 1159524 | FMDV antiviral cell-based qHTS | actives 1.2% (n = 410,000); calls by dose curve; tested in HEK293T cells; further: read-out not given here; nearly all actives have a fitted effect of over 45% in size
LASV entry inh – Lassa virus entry inhibition; Potency, µM (top dose mostly 37.9 µM), hits mostly inhibitors; actives 1.2% (n = 300,000); Lassa virus pseudotype entry inhibition, cell reporter; AID 540256; calls by dose curve; tested in HEK293 cells; further: nearly all actives have a fitted effect of over 50% in size
Vaccinia mCherry – inhibitors of vaccinia virus infection (mCherry reporter signal); Vaccinia virus mCherry reporter infection, fluorescence; Potency, µM (titrated, usually from 36.5 µM), actives largely listed as inhibitors; actives 0.63% (n = 310,000); AID 720579; calls by dose curve; tested in A549 cells; further: nearly all actives have a fitted effect of over 35% in size
VACV Venus inh – vaccinia inhibition (Venus reporter). Vaccinia virus Venus reporter expression, fluorescence. Potency, µM (doses to about 36.5 µM), most hits filed as inhibitors. actives 0.46% (n = 330,000). AID 720580; calls by dose curve; tested in A549 cells; further: nearly all actives have a fitted effect of over 30% in size
MARV entry inh – Marburg virus entry inhibition; Marburg virus pseudotyped entry inhibition, cell reporter; Potency, µM (doses to about 37.8 µM), actives largely listed as inhibitors; actives 1.8% (n = 300,000); calls by dose curve; tested in HEK293 cells
HCMV inh – inhibitors of human cytomegalovirus | AID 1259415 | activity change, negative = inhibition, % at 57.5 µM | HFF cells, HCMV-luciferase reporter, 72 h; active compounds read low | actives 4.5% (n = 410,000); in the data active means activity change below about -60%; inconclusive means no clear call, values can overlap the other calls; inactive means above about -39%
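Luciferase read-out from HCMV-luciferase-infected HFFs (MOI 1 PFU/cell) 72 h post infection at 37C; compounds added after 16 h cell attachment; activity normalized between buffer-only basal and Salinomycin (10uM) inhibitor controls.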
Each line names hits and unclear results; the compound was inactive in the other large screens. Only some compounds are listed: those with a hit (about 6.5% of all), similar ones and a draw of the others.

N=c1c(C(=O)NCC2CCCO2)cc2c(=O)n3ccccc3nc2n1CCCO (configuration not stated)	none
CCOC(=O)c1c(NC(=S)NC(=O)c2ccc(Cn3cc(Cl)cn3)o2)sc2c1CCC(C)C2 (configuration not stated)	Vaccinia mCherry 20µM, VACV Venus inh 28µM, HCMV inh -71 (no result: LASV entry inh)
CN(c1ccccc1)S(=O)(=O)c1cccc(NC(=O)c2ccc(Cl)c([N+](=O)[O-])c2)c1	FMDV antiviral 32µM, LASV entry inh inconclusive, MARV entry inh inconclusive
Cc1ccc(C(=O)c2cnc3cc4c(cc3c2S(=O)(=O)c2ccccc2)OCCO4)cc1	Vaccinia mCherry inconclusive, VACV Venus inh inconclusive, MARV entry inh 7.08µM, HCMV inh -93.6
Cc1ccc2c(c1)sc(-c1ccc(N(C)C)cc1)[n+]2C	FMDV antiviral inconclusive, Vaccinia mCherry inconclusive, VACV Venus inh inconclusive, HCMV inh -96 (no result: LASV entry inh, MARV entry inh)
COc1ccc(-c2cn3c(n2)sc2cc(C(=O)NCCCN4CCCCCC4)ccc23)cc1	Vaccinia mCherry inconclusive, VACV Venus inh inconclusive (no result: MARV entry inh, HCMV inh)
CN(C)S(=O)(=O)n1cc(/C=C(\NC(=O)c2ccccc2F)C(=O)N2CCCCC2)c2ccccc21	Vaccinia mCherry inconclusive, HCMV inh -97 (no result: LASV entry inh, MARV entry inh)
CCN(CC)CCSc1nnc2c3ccccc3n(CCc3ccccc3)c2n1	Vaccinia mCherry inconclusive, VACV Venus inh inconclusive, HCMV inh -79 (no result: LASV entry inh, MARV entry inh)
Cc1cc(Br)ccc1NC(=O)COC(=O)c1ccccc1OCC(N)=O	none (no result: FMDV antiviral, LASV entry inh, MARV entry inh, HCMV inh)
Cc1ccc(-n2ncc3c(SCc4ccccn4)ncnc32)c(C)c1	FMDV antiviral inconclusive, LASV entry inh 0.562µM, Vaccinia mCherry 5.01µM, MARV entry inh inconclusive, HCMV inh -101.4
COc1ccc(S(=O)(=O)Nc2cccc(-c3ccc(N4CCC(C)CC4)nn3)c2)c(OC)c1	VACV Venus inh inconclusive (no result: MARV entry inh)
CCCCCCn1c(-c2cccs2)n[nH]c1=S	HCMV inh -80.3
OCCN1CCN(c2ncnc3c2ncn3[C@H]2CN(Cc3ccc(F)cc3)C[C@@H](CO)O2)CC1	none (no result: LASV entry inh, MARV entry inh)
CN(C)c1ccc(C=C2SC(=S)NC2=O)cc1	MARV entry inh inconclusive
CCN(CC)CCNC(=O)c1sc2ncccc2c1-n1cccc1	none (no result: MARV entry inh)
COc1ccc(OC)c(C(=O)/C=C/c2ccccc2C(F)(F)F)c1	FMDV antiviral 20µM, LASV entry inh inconclusive, MARV entry inh inconclusive, HCMV inh -104 (no result: Vaccinia mCherry, VACV Venus inh)
Cc1ccc(-n2c(C)cc(C(=O)COc3c(CO)cc(F)cc3CO)c2C)cc1C	FMDV antiviral inconclusive, LASV entry inh inconclusive, MARV entry inh inconclusive, HCMV inh -91.7
Cc1cc(C(=O)N/N=C/c2ccc([N+](=O)[O-])s2)c2ccccc2n1	LASV entry inh inconclusive, Vaccinia mCherry 10µM, VACV Venus inh 28µM, MARV entry inh inconclusive, HCMV inh -70
COc1cc(CN(C(=O)Nc2cccc(Cl)c2)c2ccccn2)cc(OC)c1OC	none
COc1ccc(S(=O)(=O)N(Cc2nc(-c3cccc(C)c3)no2)C2CCCCC2)cc1	MARV entry inh inconclusive
CCc1cc2c(cc3c(=O)n(CC(=O)N4CCCCC4)nc(CC)n32)s1	none (no result: LASV entry inh)
c1ccc(CCn2c3ccccc3c3nnc(SCc4ccc5nonc5c4)nc32)cc1	FMDV antiviral inconclusive, LASV entry inh 5.8µM, MARV entry inh 3.3µM, HCMV inh -81
Cc1cc(N2CCOCC2)n2cc(-c3ccccc3)nc2n1	none
CC(=O)Nc1ccc2nc(-c3ccccc3)cn2c1	LASV entry inh inconclusive, MARV entry inh inconclusive
CCOC(=O)c1cc2c(=O)n3ccccc3nc2n(Cc2ccco2)c1=NC(=O)c1cccnc1	LASV entry inh inconclusive, MARV entry inh 7.3µM
Cc1c(C(=O)NCCc2ccccc2)oc2ccc(S(=O)(=O)N3CCC4(CC3)OCCO4)cc12	FMDV antiviral inconclusive, LASV entry inh 23.1µM, MARV entry inh inconclusive
COc1cc(-c2noc(-c3ccc(NCC4CCCO4)c([N+](=O)[O-])c3)n2)cc(OC)c1OC (configuration not stated)	FMDV antiviral 11µM
COc1ccc(CNC(=O)c2cnc(N3CCOCC3)c3ccccc23)cc1	HCMV inh -109 (no result: MARV entry inh)
O=C(Nc1nccs1)c1ccc2ccccc2n1	LASV entry inh 8.9µM, MARV entry inh inconclusive
